Assay results: PubChem BioAssay AID504660 (National Center for Advancing Translational Sciences (NCATS), 2011)
Several values for one entry are separate records, joined by “and”; a condition that tells them apart may be missing. Equal values may be shown once. About 3,700 (1%) of roughly 360,000 compounds were called active. The sample holds actives, similar compounds and a random draw of the others, so the mix is not that of the screen. A number with no mark means an inactive call. No stated cut-off is given here; in the data, active means activation above about 30%; inactive means the rest.

biological target: D(1A) dopamine receptor (Homo sapiens) (UniProt P21728); assay: Allosteric Agonists of the Human D1 Dopamine Receptor: qHTS; conditions: HEK293 T-REx D1 cells, calcium flux, agonist mode; at 2 µM; stronger effect = higher value; further: 0% is about no effect
Sequence (P21728 whole entry, looked up): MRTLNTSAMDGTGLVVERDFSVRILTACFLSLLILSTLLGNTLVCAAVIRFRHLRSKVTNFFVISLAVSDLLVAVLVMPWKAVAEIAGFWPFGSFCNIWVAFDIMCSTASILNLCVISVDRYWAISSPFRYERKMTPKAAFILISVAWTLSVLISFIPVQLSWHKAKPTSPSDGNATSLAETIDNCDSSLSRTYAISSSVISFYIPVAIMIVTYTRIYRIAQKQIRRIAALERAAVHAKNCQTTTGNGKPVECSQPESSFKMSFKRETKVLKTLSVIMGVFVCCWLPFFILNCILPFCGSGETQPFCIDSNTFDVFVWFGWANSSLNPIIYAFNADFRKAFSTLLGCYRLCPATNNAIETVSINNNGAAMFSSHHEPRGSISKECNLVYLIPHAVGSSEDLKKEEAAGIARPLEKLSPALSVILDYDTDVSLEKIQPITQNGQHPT
Summary of the method: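 Inducible HEK293 T-REx D1 cells, force-coupled to calcium signalling, were plated at 4000 cells/well with tetracycline and held overnight at 30 C. After no-wash calcium dye loading, compound-evoked calcium rise over 180 s flagged agonists.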

| Compound | activation |
| --- | --- |
| CCn1cc(C(=O)N2CCN(c3cc(Cl)ccc3C)CC2)c(=O)c2cc(S(=O)(=O)N3CCCC3)ccc21 | -0.309% |
| O=C(c1cc(COc2ccc(F)cc2F)on1)N1CCOCC1 | 2.85% |
| O=C(NC1CC1)C1=C[C@H](c2c[nH]c3ccccc23)C[C@H](OCc2ccc(CO)cc2)O1 | 7.93% |
| CCOc1ccccc1NC(=O)Cn1c(=O)n(Cc2ccco2)c(=O)c2sc3ccccc3c21 | 0.44% |
| Cc1c(Nc2cc(N3CCCC(C)C3)c3nonc3c2[N+](=O)[O-])c(=O)n(-c2ccccc2)n1C (stereo unspecified) | -0.0536% |
| CCOC(=O)C1CCN(C(=O)C2CCN(S(=O)(=O)c3c(C)noc3C)CC2)CC1 | -2.99% |
| CC(C)(C)CC(C)(C)NCC(O)COCCOc1ccc(Br)cc1 (stereo unspecified) | 171% (active) |
| CCOc1ccc(C(=O)Nc2nccs2)cc1[N+](=O)[O-] | 6.87% |
| CCc1nc2ccc(C(=O)N3CCN(c4cc(Cl)ccc4C)CC3)cc2nc1CC | 5.95% |
| Cc1ccc(Cl)cc1NC(=O)CCC(=O)N1CC(C)Sc2ccccc21 (stereo unspecified) | 0.39% |
| O=C(N/N=C/C=C/c1ccco1)c1cccs1 | 2.91% |
| CCOC(=O)c1ccc(CN(Cc2ccccc2)S(=O)(=O)c2ccc(Cl)cc2)cc1 | 18.5% |
| CCCn1c2ccccc2c2cnn(CC(=O)NCCCOC(C)C)c(=O)c21 | -0.0904% |
| COc1ccc(CNC(=O)c2ccc(NC(=O)N3CC4CCCN4c4ccccc43)cc2)cc1 (stereo unspecified) | 0.101% |
| O=C(CCCCn1c(=O)c2ccccc2n(CC(=O)Nc2cccc(C(F)(F)F)c2)c1=O)NCc1ccc2c(c1)OCO2 | 4.77% |
| CCC(=O)NC(=S)Nc1ccc(NC(=O)c2ccco2)c(Cl)c1 | 42.4% (active) |
| COc1cc(CNCc2cccs2)cc(Br)c1OC | 2.66% |
| COc1cc(OC)cc(C(=O)N[C@H](C(=O)OCC(=O)NC(C)c2ccccc2)C(C)C)c1 (stereo partly specified) | 119% (active) |
| Cc1ccc(C(C)(C)C)c(OCCCCN2CCCC2)c1 | 8.62% |
| Nc1cc(N2CCCCCC2)c2nonc2c1[N+](=O)[O-] | 34.1% (active) |
| CC(C)(C)c1ccc(S(=O)(=O)N2CCN(C(=O)c3cc(-c4ccc(Br)cc4)n[nH]3)CC2)cc1 | 2.7% |
| COc1ccccc1N1CCN(C(CNC(=O)C(=O)NCc2ccc(C)cc2)c2cccnc2)CC1 (stereo unspecified) | 3.64% |

| Compound | activation |
| --- | --- |
| O=C(c1cccnc1)N1CCN(S(=O)(=O)c2cccs2)CC1 | 1.36% |
| COc1cccc(N=C2SC(C(=O)Nc3cccc(Cl)c3)CC(=O)N2C)c1 (stereo unspecified) | 25.2% |
| CC(NC(=S)Nc1ccc(S(N)(=O)=O)cc1)c1ccc2c(c1)OCO2 (stereo unspecified) | 3.07% |
| CN1CCN(C2(CNC(=O)COc3ccc(C(C)(C)C)cc3)CCCCC2)CC1 | 42.8% (active) |
| O=C(Nc1ccc(F)cc1F)c1cnn(-c2ccc(F)cc2)c1-n1cccc1 | 2.54% |
| CSc1ccc(C2C(C(=O)Nc3ccccc3)=C(C)Nc3nc4ccccc4n32)cc1 (stereo unspecified) | -0.673% |
| Cc1ccc(O)c(NC(=O)c2cc(-c3ccc(F)cc3)no2)c1 | -1.3% |
| Cc1ccc(NC(=O)Cc2ccc(NC(=O)N3CCCCc4ccccc43)cc2)cc1 | 4.12% |
| CSCCC(NC(=O)COc1ccccc1)C(=O)OCCOc1ccc(F)cc1 (stereo unspecified) | 2.91% |
| CC(NC(=O)COC(=O)c1ccc(Cl)cc1O)c1ccc(F)cc1 (stereo unspecified) | 40% (active) |
| Fc1ccc(-n2ncc3c(Nc4ccc(Oc5ccccc5)cc4)ncnc32)cc1 | 0.314% |
| O=C(CCOc1ccccc1)N(Cc1cccnc1)c1nc2ccc(Cl)cc2s1 | 2.39% |
| Cc1ccc2c(=O)c(C(=O)c3cccc(Cl)c3)cn(CC(=O)NCc3ccccc3)c2n1 | 0.234% |
| CCCCCCCCCCOC(=O)C[N+](C)(C)CC1CCCCC1O (stereo unspecified) | 31.1% (active) |
| CCCCCCCCCCOC(=O)Cn1c(COc2cccc(OC)c2)[n+](C)c2ccccc21 | 116% (active) |
| CCc1ccccc1NC(=O)N1CCN(C(=O)c2nsc3ccccc23)CC1 | 2.7% |
| CN(c1ccccc1)c1ccc(/C=c2\s/c(=C(/C#N)C(=O)C(C)(C)C)n(Cc3ccco3)c2=O)cc1 | 86% (active) |
| COc1ccc(CCn2cc3c(c2-c2ccc(Br)cc2)c(=O)n(C)c(=O)n3C)cc1OC | 0.633% |
| COc1cccc(CN(C)CC(O)COC(c2ccccc2)c2ccccc2C)c1 (stereo unspecified) | 5.2% |
| Cc1ccc(NC(=O)CN2C(=O)NC(C)(c3ccc(Cl)cc3)C2=O)c(Br)c1 (stereo unspecified) | 37.2% (active) |
| COc1c(C(=O)N2CCCC2)ccc2ccccc12 | 1.37% |
| CCc1cccc(NC(=O)CN(c2ccc(C)c(C)c2)S(=O)(=O)c2ccsc2C(=O)OC)c1 | 3.48% |

| Compound | activation |
| --- | --- |
| CCOC(=O)C1CCN(c2ncnc3c2c(-c2ccccc2)cn3-c2cccc(C)c2)CC1 | -1.59% |
| CCOCCCNC(=O)c1ccc2nc(CCc3ccccc3)oc2c1 | 0.808% |
| Cn1c(=O)c2c(SCC(=O)N3CCc4ccccc43)nc(-c3ccc(Cl)cc3)nc2n(C)c1=O | 0.75% |
| Cc1cccc(C)c1Nc1c(-c2ccccc2O)nc2ncccn12 | -0.792% and 1.73% |
| COc1ccccc1Nc1cc(C(=O)NCCCN(C)C2CCCCC2)c2ccccc2n1 | 183% (active) |
| COCCCNC(=O)c1c(NC(=O)c2cc(=O)c3cc(C)c(C)cc3o2)sc2c1CCCC2 | -1.72% |
| CC(=O)N1c2ccccc2N(Cc2ccc([N+](=O)[O-])cc2)C(=O)C1(C)C | 2.19% |
| Cc1c2cnn(-c3ccccc3)c(=O)c2c(C)n1C(C)C(=O)Nc1ccc(Br)cc1F (stereo unspecified) | 34.5% (active) |
| COc1ccc(CNc2nc(-c3ccc(Cl)cc3)cc(C(F)(F)F)n2)cc1 | 41.5% (active) |
| Cc1c2cnn(-c3ccccc3)c(=O)c2c(C)n1CCCC(=O)N1CCN(C)CC1 | 0.261% |
| Cc1ccc(S(=O)(=O)N2[C@@H](c3ccccc3F)C(C(=O)O)=CC[C@H]2c2ccc(Cl)cc2)cc1 | 3.48% |
| CCOC(=O)c1c(NC(=O)NC(C)(C)C)sc2c1CCN(C)C2 | 3.08% |
| O=C(COC(=O)Cc1ccccc1F)NCCc1ccccc1 | 2.43% |
| CCOC(=O)CNC(=O)c1cc2c(=O)n3cccc(C)c3nc2s1 | -0.0788% |
| CC1CN(C(=S)Nc2ccc(Br)cc2Cl)CC(C)O1 (stereo unspecified) | -0.955% |
| CCOc1ccc(CNC(=O)c2cc(=O)[nH]c3ccc(S(=O)(=O)N4CCCCC4)cc23)cc1 | -3.81% |
| CC(C)c1ccc(Cn2c(COc3ccccc3)nc3ccccc32)cc1 | 32.7% (active) |
| CS(=O)(=O)c1ccc(-c2nnc(NC(=O)c3ccc4c(c3)OCCO4)o2)cc1 | 2.14% |
| O=C(NCCCO)c1nn(-c2ccc(Cl)cc2)nc1CO | -0.511% |
| Cc1c(NC(=O)CCCOc2ccccc2)cccc1[N+](=O)[O-] | 0.0331% |
| Cc1cc(C)cc(NS(=O)(=O)c2cc3c(cc2C)NC(=O)CO3)c1 | 3.6% |
| CCCN1CCN(CCCNC(=O)c2ccc3nc(Cc4ccccc4)oc3c2)CC1 | 4.88% |

| Compound | activation |
| --- | --- |
| CCc1ccc(/C=N/NC(=O)c2nnn(-c3nonc3N)c2CN2CCc3ccccc32)cc1 | -0.149% |
| c1ccc2c(c1)OCC(CNc1ncnc3nc[nH]c13)O2 (stereo unspecified) | 182% (active) |
| Cc1cccc(S(=O)(=O)c2cn(Cc3ccccc3)c3cc(N4CCOCC4)c(F)cc3c2=O)c1 | 1.08% |
| O=C1NC(=O)C2C1C(c1ccc([N+](=O)[O-])cc1)=NN2Cc1ccccc1 (stereo unspecified) | 44.8% (active) |
| CC(C)c1ccc(NS(=O)(=O)c2ccc3[nH]cc(C(=O)NC4CCCC4)c(=O)c3c2)cc1 | 5.71% |
| COc1ccc(-c2onc3ccc(C(C)=O)cc23)cc1 | 68% (active) |
| CCN(CC)c1nn2c(=O)c(C(=O)NCCc3ccccc3)cnc2s1 | -0.903% |
| CC(C)c1ccc(S(=O)(=O)Nc2ccc(O)c(Sc3nc4ccccc4s3)c2)cc1 | 2.29% |
| Cn1nnnc1SCCNCc1ccc(Cl)c(Cl)c1 | -0.329% |
| CC(=O)c1c(C)n(S(=O)(=O)c2ccc(Cl)cc2)c2ccc(NS(=O)(=O)c3ccc(Cl)cc3)cc12 | 2.47% |
| Cc1cccc(NC(=O)Cn2nc(-c3ccc(Cl)cc3)c3ccccc3c2=O)c1 | 35.9% (active) |
| Oc1c(Cl)cc(Cl)c(Cl)c1Cc1c(O)c(Cl)cc(Cl)c1Cl | 33.5% (active) |
| CCC(NC(=O)c1cc(COc2ccc(F)c(F)c2)on1)c1ccncc1 (stereo unspecified) | 24.1% |
| Cc1ccc(C2(C)NC(=O)N(CC(=O)Nc3ccccc3C(=O)N3CCCCC3)C2=O)cc1 (stereo unspecified) | 10.7% |
| C=CCOc1ccc(/C=C/C(=O)OCC(=O)NC(C)c2ccc(F)cc2)cc1 (stereo unspecified) | 7.04% |
| CN1CCOc2cc(S(=O)(=O)N3CCN(S(=O)(=O)c4c(F)cccc4F)CC3)cnc21 | 1.83% |
| COc1ccc(OCCCn2cccc2/C=C2/C(=N)N3OC(C)=CC3=NC2=O)cc1 | 1.18% |
| CCOc1ccc(S(=O)(=O)Nc2cccc(C(=O)NCC3(N4CCCCC4)CCCCC3)c2)cc1 | 5.67% |
| Cc1ccc(Cn2ncc3c4sc(C)cc4n(C)c3c2=O)c(C)c1 | 3.45% |
| COc1cc(OC)c(NC(=O)C2CCCN2C(=O)OCc2ccccc2)cc1Cl (stereo unspecified) | -0.285% |
